# From PMC8384837, “Expanding the binding specificity for RNA recognition by a PUF domain”
# Molecular target: PUM1 PUF domain R4-WGW (Homo sapiens, UniProt Q14671 828-1176, N971W;H972G;Q975W)
# Test: yeast three-hybrid, YBZ-1, SC-Leu-His + 0.5 mM 3-AT, 4 days
# Settings: tags: N-Gal4 AD-HA kept; label: inside an RPR1-promoter hybrid RNA with tandem MS2 sites; ssRNA
# How it was run: (§1)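 Pumilio-1 PUF domain libraries, randomized at the three base-contacting residues of each repeat, were co-expressed with matching RNA elements from a centromeric plasmid in strain YBZ-1, which carries a LexA–MS2 coat fusion and a HIS3 reporter. Transformants grew for four days on SC-Leu (input) or on SC-Leu-His + 0.5 mM 3-AT (selection), and the repeat regions were PCR-amplified and Illumina-sequenced. The interaction score is the log change in variant frequency from input to selection. That logarithm is base 2, with a pseudocount of 1 where a variant was absent.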
row,Sequence,binding signal
1,GGCUAGAACUAGUGGAUCCCCCGGCGCCCGGCGGCUCGAGCCCGGGUAAGUGUAAAUAGUCUGCAUGCCGCCGGGCGCCAUGCCUGCAGGUCGACUCUAGAAAACAUG,3.2 log2 enrichment (interaction score)
2,GGCUAGAACUAGUGGAUCCCCCGGCGCCCGGCGGCUCGAGCCCGGGUAAGUGUAUAUAGUCUGCAUGCCGCCGGGCGCCAUGCCUGCAGGUCGACUCUAGAAAACAUG,3.62 log2 enrichment (interaction score)
3,GGCUAGAACUAGUGGAUCCCCCGGCGCCCGGCGGCUCGAGCCCGGGUAAGUGUACAUAGUCUGCAUGCCGCCGGGCGCCAUGCCUGCAGGUCGACUCUAGAAAACAUG,2 log2 enrichment (interaction score)

# Molecular target: PUM1 PUF domain R3-GHG (Homo sapiens, UniProt Q14671 828-1176, C935G;R936H;Q939G)
# Test: as above
# Settings: tags: N-Gal4 AD-HA kept; label: inside an RPR1-promoter hybrid RNA with tandem MS2 sites; ssRNA
# How it was run: as §1
row,Sequence,binding signal
1,GGCUAGAACUAGUGGAUCCCCCGGCGCCCGGCGGCUCGAGCCCGGGUAAGUGUAAAUAGUCUGCAUGCCGCCGGGCGCCAUGCCUGCAGGUCGACUCUAGAAAACAUG,3.44 log2 enrichment (interaction score)
2,GGCUAGAACUAGUGGAUCCCCCGGCGCCCGGCGGCUCGAGCCCGGGUAAGUGUAAGUAGUCUGCAUGCCGCCGGGCGCCAUGCCUGCAGGUCGACUCUAGAAAACAUG,1.95 log2 enrichment (interaction score)
3,GGCUAGAACUAGUGGAUCCCCCGGCGCCCGGCGGCUCGAGCCCGGGUAAGUGUAAUUAGUCUGCAUGCCGCCGGGCGCCAUGCCUGCAGGUCGACUCUAGAAAACAUG,1.43 log2 enrichment (interaction score)

# Molecular target: T1, PUM1 PUF domain R6-RWR (Homo sapiens, UniProt Q14671 828-1176, N1043R;Y1044W;Q1047R)
# T1 sequence: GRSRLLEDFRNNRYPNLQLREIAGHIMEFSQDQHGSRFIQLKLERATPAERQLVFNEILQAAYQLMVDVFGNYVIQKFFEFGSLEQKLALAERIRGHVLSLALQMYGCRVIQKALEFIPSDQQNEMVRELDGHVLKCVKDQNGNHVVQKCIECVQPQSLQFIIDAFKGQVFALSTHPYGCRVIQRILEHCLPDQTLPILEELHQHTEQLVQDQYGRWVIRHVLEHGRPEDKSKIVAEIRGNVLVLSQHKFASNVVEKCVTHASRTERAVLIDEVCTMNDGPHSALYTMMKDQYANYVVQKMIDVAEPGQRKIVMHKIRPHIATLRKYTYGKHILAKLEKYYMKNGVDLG
# Test: as above
# Settings: tags: N-Gal4 AD-HA kept; label: inside an RPR1-promoter hybrid RNA with tandem MS2 sites; ssRNA
# How it was run: as §1
row,Sequence,binding signal
1,GGCUAGAACUAGUGGAUCCCCCGGCGCCCGGCGGCUCGAGCCCGGGUAAGUGUAAAUAGUCUGCAUGCCGCCGGGCGCCAUGCCUGCAGGUCGACUCUAGAAAACAUG,6.07 log2 enrichment (interaction score)
2,GGCUAGAACUAGUGGAUCCCCCGGCGCCCGGCGGCUCGAGCCCGGGUAAGUGAAAAUAGUCUGCAUGCCGCCGGGCGCCAUGCCUGCAGGUCGACUCUAGAAAACAUG,4.83 log2 enrichment (interaction score)
3,GGCUAGAACUAGUGGAUCCCCCGGCGCCCGGCGGCUCGAGCCCGGGUAAGUGCAAAUAGUCUGCAUGCCGCCGGGCGCCAUGCCUGCAGGUCGACUCUAGAAAACAUG,1.4 log2 enrichment (interaction score)
4,GGCUAGAACUAGUGGAUCCCCCGGCGCCCGGCGGCUCGAGCCCGGGUAAGUGGAAAUAGUCUGCAUGCCGCCGGGCGCCAUGCCUGCAGGUCGACUCUAGAAAACAUG,1.16 log2 enrichment (interaction score)
